Source: PubChem BioAssay
ELG1 repair inh – qHTS screen for small molecules that inhibit ELG1-dependent DNA repair in human embryonic kidney (HEK293T) cells expressing luciferase-tagged ELG1 | 330,000 tested, 2.3% active | HEK293T ELG1-luciferase reporter, luminescence, 16 h; DNA damage induced by 5-fluorouridine | Potency, µM (titrated, usually from 46.1 µM), hits mostly inhibitors | AID 504467, 2011; also: nearly all actives have a fitted effect of over 55% in size
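Reporter activity after DNA damage by 5-fluorouridine is monitored. Compound-treated cells incubate 16 hr at 37 °C, then ONE-Glo is added for 30 min before luminescence reading.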
KB-3-1 tox – qHTS assay for MDR1-selective chemotherapeutics: Primary screen using the parental adenocarcinoma cell KB-3-1; KB-3-1 viability, CellTiter-Glo ATP luminescence, 72 h; Potency, µM (top dose mostly 46.1 µM), actives largely listed as cytotoxic; 400,000 tested, 1.4% active; AID 1347075, 2019; also: nearly all actives have a fitted effect of over 60% in size
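Parental KB-3-1 viability, qHTS format: 72 h compound exposure, 37 °C; CellTiter-Glo; media-only wells and DMSO plates as controls; concentration-effect fits on corrected data.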
SW480 rerep – A quantitative high throughput screen for small molecules that induce DNA re-replication in SW480 colon adenocarcinoma cells | 340,000 tested, 1.8% active | Potency, µM (doses to about 46.1 µM), actives largely listed as activators | SW480 DNA re-replication, Hoechst DNA content imaging, 48 h; also: nearly all actives have a fitted effect of over 55% in size
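Cells (250 per well) received 23 nL compound or DMSO by pin tool and were kept 48 hr at 37 C, 5% CO2. Nuclei were then stained with Hoechst for 40 min and scanned for DNA content.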
KB-V1 cytotox – qHTS assay for MDR1-selective chemotherapeutics: Primary screen using the drug-selected MDR subline cells KB-V1; KB-V1 MDR cells viability, CellTiter-Glo, 72 h; Potency, µM (series often up to 46.1 µM), most hits filed as cytotoxic; 400,000 tested, 3.4% active; AID 1347076, 2019; also: nearly all actives have a fitted effect of over 60% in size
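Cytotoxicity via CellTiter-Glo luminescence after 72 h compound exposure at 37 degrees C. Cells: drug-selected KB-V1 line, DMEM phenol-red free plus 10% FBS. Compounds tested at multiple concentrations; normalized data fitted to concentration-effect curves.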
MCF10A rereplic – A quantitative high throughput screen for small molecules that induce DNA re-replication in MCF 10a normal breast cells | MCF 10A DNA re-replication, Hoechst nuclear intensity, 48 h | Potency, µM (top dose mostly 46.1 µM), usual class: activators | 350,000 tested, 2.9% active; also: nearly all actives have a fitted effect of over 50% in size
Of the large screens only hits and unclear results are named; the others gave an inactive call. Rows were chosen to be rich in hits. Some 8.2% of all compounds tested hit in one or more screens of this group. Calls follow the shape of the dose curve; as a rule, active = well fitted curve in the direction sought with a large enough effect; inconclusive = small, poorly fitted or top-dose-only effect, or another doubt; inactive = no such curve, though single readings can be large; an effect the other way counts as inactive or inconclusive.

O=Cc1cn(CC(=O)Nc2ccccc2)c2ccccc12	none
CCCc1cc(-n2ccnc2C)n2c(nc3ccccc32)c1C#N	SW480 rerep inconclusive (no result: ELG1 repair inh)
Cc1ccc(-n2nnnc2SCC(=O)NNC(=O)c2ccco2)c(C)c1	MCF10A rereplic 20.6µM
CCOc1ccc(N2C(=O)CC(NCCc3c[nH]c4ccccc34)C2=O)cc1 (stereo not drawn)	SW480 rerep 2.91µM
COCCN(C(=O)C1=COCCO1)c1c(N)n(CC(C)C)c(=O)[nH]c1=O	KB-3-1 tox inconclusive
Cc1cc(C)c2c3c(sc2n1)C(=O)N(c1ccccc1C)CC(=O)N3	ELG1 repair inh inconclusive
COc1ccc(CN(C)c2ccc(-c3nc(-c4ccccc4)no3)cc2[N+](=O)[O-])cc1	none (no result: ELG1 repair inh, SW480 rerep, MCF10A rereplic)
Cn1c(-c2cccc(OCc3ccccc3)c2)nc2c1c(=O)[nH]c(=O)n2Cc1ccccc1	ELG1 repair inh inconclusive, KB-3-1 tox 15µM, KB-V1 cytotox inconclusive, MCF10A rereplic inconclusive
Oc1ccc(Nc2nc(-c3ccccc3)nc3ccccc23)cc1	ELG1 repair inh inconclusive
CCN(C(=O)COC(=O)c1ccccc1Oc1ccccc1)c1c(N)n(Cc2ccccc2)c(=O)[nH]c1=O	none (no result: ELG1 repair inh)
CCNc1nc(C#N)nc(N2CCOCC2)n1	none (no result: ELG1 repair inh, SW480 rerep, MCF10A rereplic)
O=C(Cc1ccccc1[N+](=O)[O-])NCCCc1ccccc1	none
O[C@@H]1CN(Cc2cccs2)[C@@H](c2ccccc2)C[C@H]1n1cc(C2CC2)nn1	KB-V1 cytotox inconclusive (no result: ELG1 repair inh, SW480 rerep, MCF10A rereplic)
CN=c1scc(-c2ccc(F)cc2)n1/N=C/c1ccc(O)c(O)c1	ELG1 repair inh inconclusive, KB-3-1 tox inconclusive, SW480 rerep 15µM, MCF10A rereplic inconclusive
CN=c1sc2c(n1C)C(=O)c1ccccc1C2=O	KB-3-1 tox inconclusive, SW480 rerep 13µM, KB-V1 cytotox inconclusive, MCF10A rereplic 8.2µM (no result: ELG1 repair inh)
CCOc1ccc(CCNC(=O)c2[nH]c(C)c(C(C)=O)c2C)cc1OCC	ELG1 repair inh inconclusive, KB-V1 cytotox 18.4µM
COc1ccc(NC2CCCN(C(=O)c3c(C)noc3C)C2)cc1 (stereo not drawn)	KB-V1 cytotox inconclusive
O=C(/C=C/c1ccc(Cl)cc1Cl)N(Cc1ccc(Cl)cc1)C1CCS(=O)(=O)C1 (stereo not drawn)	KB-3-1 tox inconclusive, KB-V1 cytotox 5.8µM, MCF10A rereplic inconclusive
CCOC(=O)CSc1nc2ccc(Nc3nc(N4CCOCC4)nc(N4CCOCC4)n3)cc2s1	ELG1 repair inh inconclusive
CCc1ccc(NC(=O)c2cnn3c(C)cc(C)nc23)cc1	KB-V1 cytotox inconclusive (no result: ELG1 repair inh, SW480 rerep, MCF10A rereplic)
COc1cc(CCC(=O)OCC(=O)Nc2ccc(C)cc2Cl)cc(OC)c1OC	KB-3-1 tox inconclusive, KB-V1 cytotox inconclusive
O=C1/C(=C\c2ccccc2)CCc2c1[nH]c1ccccc21	ELG1 repair inh inconclusive, KB-3-1 tox 1.3µM, SW480 rerep 3.3µM, KB-V1 cytotox inconclusive, MCF10A rereplic inconclusive
COC(=O)[C@@]12C[C@@H](CC(=O)N3CCN(C(=O)c4ccco4)CC3)C(=O)N(Cc3ccc4c(c3)OCO4)C1=CCC(C)(C)C2	none (no result: ELG1 repair inh, SW480 rerep, MCF10A rereplic)
COC(=O)c1ccc(C(C(=O)NC2CCCCC2)N(Cc2ccc(F)cc2)C(=O)Cc2cccs2)cc1 (stereo not drawn)	KB-V1 cytotox 3.7µM
O=C1NC[C@H](c2ccccc2)OC(=O)[C@H](Cc2ccc(F)cc2)C/C=C\C[C@@H]1CC(=O)N(CCO)Cc1ccccc1	ELG1 repair inh inconclusive, KB-V1 cytotox inconclusive
CCCn1nnc(NC(=O)/C=C/c2ccco2)n1	ELG1 repair inh inconclusive, SW480 rerep 20.6µM
COc1cc(OC)cc(C(=O)Nc2nc(-c3ccccc3)c(-c3ccccc3)o2)c1	ELG1 repair inh 13µM, KB-3-1 tox inconclusive, SW480 rerep inconclusive
Cc1ccc(NC(=O)c2cc(CC(C)C)nc3ccccc23)cc1	ELG1 repair inh 21µM
COc1cc(/C=N/NC(=S)NC2CC3CC2C2C=CCC32)ccc1O (stereo not drawn)	KB-3-1 tox inconclusive, SW480 rerep inconclusive, KB-V1 cytotox inconclusive
Cc1cc(C)c2c(N)c(C(=O)c3cccc(Cl)c3)sc2n1	ELG1 repair inh 26µM, SW480 rerep inconclusive, KB-V1 cytotox inconclusive, MCF10A rereplic inconclusive
CC(=O)Nc1ccc(CCCCc2ccc(NC(C)=O)cc2)cc1	none (no result: ELG1 repair inh)
